# Source: PubChem BioAssay (NCATS)
# Results filed as inconclusive are left out. Where a call stands in place of a potency, no number is given. Calls of active or inactive are those of the source. Calls follow the shape of the dose curve; as a rule, active = well fitted curve in the direction sought with a large enough effect; inconclusive = small, poorly fitted or top-dose-only effect, or another doubt; inactive = no such curve, though single readings can be large; an effect the other way counts as inactive or inconclusive.
# What was measured:
# [1] = tested on: Zika virus NS2B-NS3 protease (unlinked complex); assay: Confirmatory screen GU AMC qHTS for Zika virus inhibitors (AID 1347153); also: nearly all actives have a fitted effect of over 70% in size;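 as to potency: enzyme at 25 nM with substrate at 10 µM below its Km of 18.3 µM; potency is read from the fitted curve at half-maximal effect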
# Method in brief: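 Compounds were preincubated 15 min at room temperature with 25 nM noncovalent NS2B-NS3 protease at pH 8.0; AMC substrate added at 10 microM and 15-min fluorescence gain (340/450 nm) converted to percent inhibition, fitted 4-parameter.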
# [2] = Confirmatory screen GU Rhodamine qHTS for Zika virus inhibitors qHTS (AID 1347157); also: potency is read from the fitted curve at half-maximal effect; nearly all actives have a fitted effect of over 70% in size
# Method in brief: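 Percent inhibition came from the 15-min rise in Rhodamine110 fluorescence (1.5 microM substrate, ~15% conversion), normalized to no-inhibitor and no-enzyme wells and Hill-fitted. Unlinked protease, 25 nM, pH 8.0 Tris buffer; compounds up to 114 microM, 15-min preincubation.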
# [3] = tested on: Zika virus NS2B-NS3 protease (linked); assay: 384 well plate NINDS AMC confirmatory qHTS for Zika virus inhibitors (AID 1347163); settings: Recombinant NS2B-NS3 protease, Ac-VKTGKR-AMC fluorescence; also: potency is read from the fitted curve at half-maximal effect; nearly all actives have a fitted effect of over 50% in size
# Description: Description: Assay Submitters (PI): Avindra Nath, Ph.D., National Institute of Neurological Disorders and Stroke (NINDS), Bethesda, MD Radhakrishnan Padmanabhan, Ph.D., Georgetown University (GU), Washington D.C. Zika Virus causes congenital defects, including microcephaly and is associated with Guillain-Barre syndrome, eningoencephalitis and myelitis in infected adult. […] Using a target-based approach, we hope to establish a screening paradigm to uncover novel, cell-active NS2B-NS3 protease (Zika Virus) specific inhibitors from NCATS' collection of small molecules using qHTS. […] Four assay panel was created to identify potential Zika Virus inhibitors. Namely, (1) GU unlinked NS2B-NS3 AMC tagged protease qHTS, (2) GU unlinked NS2B-NS3 Rhodamine tagged protease qHTS, (3) NINDS linked NS2B-NS3 AMC tagged protease qHTS, (4) NINDS linked NS2B-NS3 Rhodamine tagged protease qHTS. Active compounds are validated using a secondary assay in 384 well plate format. Early Translation Branch (ETB) National Center for Advancing Translational Sciences (NCATS), Rockville, MD National Institute of Health (NIH), Bethesda, Maryland
# 384-well NINDS AMC Assay The protease was diluted to 7.5 nM, 40.9 nM, or 82 nM in assay buffer and dispensed into a 96-well PCR plate (Applied Biosystems); 20 or 22 microL was transferred to a black 384-well assay plate (final protease concentration of 5 nM, 30 nM, or 60 nM, respectively). Compounds (3 microL, 1 microM - 10 mM, DMSO) were diluted and transferred to the assay plate (final concentrations ranged from 100 nM to 1 mM). Compounds were incubated with protease for ~15 minutes. The substrate, Ac-VKTGKR-AMC (Genscript), was dissolved in DMSO to a concentration of 6 mM and further diluted into assay buffer to a working concentration of 180 microM, then dispensed into a 384-well preparation plate (Eppendorf). A multichannel repeat pipettor was used to add 3 or 5 microL of substrate to the assay plate to give a final concentration of 30 microM. The plate was incubated in the dark at room temperature. After 25 minutes, the fluorescence intensity (excitation: 355 nm, emission: 460 nm) was measured and normalized to no-enzyme and no-inhibitor controls. Aprotinin39 (VWR) was used as an intraplate control.
# [4] = tested on: Zika virus NS2B-NS3 protease (linked construct); assay: 384 well plate NINDS Rhodamine confirmatory qHTS for Zika virus inhibitors (AID 1347164);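 also: fluorescence from protease cleavage of Ac-LKRR-rhodamine 110 substrate; nearly all actives have a fitted effect of over 65% in size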; also: potency is read from the fitted curve at half-maximal effect
# Method in brief: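 Linked NS2B-NS3 protease (final 5, 30 or 60 nM) preincubated ~15 minutes with compounds, then 10 microM Ac-LKRR-Rhodamine 110 added. Fluorescence (485/538 nm) read after 25 minutes at room temperature, normalized to no-enzyme and no-inhibitor controls.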
# [5] = ZIKV-mCherry secondary qHTS for Zika virus inhibitors (AID 1347158); settings: Vero cells, ZIKV-mCherry infection imaging, 48-72 h; also: potency is read from the fitted curve at half-maximal effect
# Description: Assay Submitters (PI): Avindra Nath, Ph.D., National Institute of Neurological Disorders and Stroke (NINDS), Bethesda, MD Radhakrishnan Padmanabhan, Ph.D., Georgetown University (GU), Washington D.C. Zika Virus causes congenital defects, including microcephaly and is associated with Guillain-Barre syndrome, eningoencephalitis and myelitis in infected adult. […] Using a target-based approach, we hope to establish a screening paradigm to uncover novel, cell-active NS2B-NS3 protease (Zika Virus) specific inhibitors from NCATS' collection of small molecules using qHTS. […] Four assay panel was created to identify potential Zika Virus inhibitors. […]
# 384 well ZIKV-mCherry Assay: We have developed a new orthogonal imaging assay in 384-well plate format, which uses recombinant virus ZIKV-mCherry in Vero cells. […] The TIFFs were quantitated using the canned Multi Target Analysis protocol (GE Investigator Workstation software v3.7.2). […] A recombinant Zika viral infection was monitored in the Cy5 channel (cells) using a 2 microm collar dilation from the nuclear bitmap. mCherry objects with an average nuclear RFU intensity above 450 (3 stdev above mean negative control wells) were considered "mcherry positive" and data was analyzed by percent infection rate.
# [6] = tested on: Zika virus NS2B-NS3 protease (linked construct); assay: Primary screen NINDS Rhodamine qHTS for Zika virus inhibitors (AID 1347160); also: nearly all actives have a fitted effect of over 55% in size
# Method in brief: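 In 10 mM Tris-HCl pH 8.0 containing 0.01% Tween 20, linked NS2B-NS3 protease (25 nM final) is exposed to test compounds for 15 min. Cleavage of 1.5 microM Rhodamine110 substrate is tracked by fluorescence over 15 min.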
# [7] = tested on: Zika virus NS2B-NS3 protease (unlinked complex); assay: Primary screen GU Rhodamine qHTS for Zika virus inhibitors: Unlinked NS2B-NS3 protease assay (AID 1347159); also: nearly all actives have a fitted effect of over 60% in size
# Method in brief: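 Percent inhibition derives from the 15-min fluorescence change (ex 480, em 540 nm), normalized to no-enzyme and no-inhibitor wells. Reactions contained 25 nM NS2B-NS3 complex and 1.5 microM substrate in 10 mM Tris-HCl pH 8.0.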
smiles,measurement,setting,value
O=c1ccc2[nH]cc(C3=CCNCC3)c2[nH]1,Potency,[1],24.1 µM (active)
C[C@@]1(C(=O)O)CC[C@]2(C)CC[C@]3(C)C4=CC(=O)c5cc(O)c(O)cc5[C@]4(C)CC[C@@]3(C)[C@@H]2C1,Potency,[1],inactive
same,Potency,[2],2.42 µM (active)
same,Potency,[3],56.2 µM (active)
same,Potency,[4],1.12 µM (active)
CC(=O)c1c(O)c(C)c(O)c(Cc2c(O)c3c(c(C(=O)/C=C/c4ccccc4)c2O)OC(C)(C)C=C3)c1O,Potency,[2],5.62 µM (active)
same,Potency,[5],3.55 µM (active)
same,Potency,[3],63.1 µM (active)
same,Potency,[4],31.6 µM (active)
CCCCCOc1cc2c(cc1-c1cc(/C=C/C(=O)O)ccc1O)C(C)(C)CCC2(C)C,Potency,[3],25.1 µM (active)
same,Potency,[4],inactive
COCC1OC(=O)c2coc3c2C1(C)C1=C(C3=O)C2CCC(=O)C2(C)CC1O (stereo not given),Potency,[6],inactive
O=C(N1CCOCC1)N1CCN(c2ccc(Cl)cc2)CC1,Potency,[7],inactive
same,Potency,[6],inactive
CO[C@H]1[C@H](O)[C@H](O[C@H]2CC[C@]3(C)C4CC[C@]5(C)[C@H](C6=CC(=O)OC6)CC[C@]5(O)C4CC[C@@H]3C2)O[C@@H](C)[C@@H]1O (stereo not given in full),Potency,[7],inactive
same,Potency,[6],inactive
CCN1C[C@]2(COC(=O)c3ccccc3N3C(=O)C[C@H](C)C3=O)CC[C@H](OC)[C@@]34[C@@H]5C[C@H]6[C@H](OC)[C@@H]5[C@](O)(C[C@@H]6OC)[C@](O)([C@@H](OC)[C@H]23)[C@@H]14,Potency,[7],inactive
same,Potency,[6],inactive
C=C[C@H]1[C@H](O[C@@H]2O[C@H](CO)[C@@H](O)[C@H](O)[C@H]2O)OC=C2C(=O)OCC[C@H]21,Potency,[7],inactive
same,Potency,[6],inactive
